# TDP1 cell noCPT = qHTS for Inhibitors of human tyrosyl-DNA phosphodiesterase 1 (TDP1): qHTS in cells in absence of CPT | DT40 Tdp1-/- hTDP1 cells, no CPT, ATP luminescence, 48 h | Potency, µM (series often up to 46.2 µM), inactives show at the top dose activity change, negative = growth inhibition, actives largely listed as inhibitors | 15% of 420,000 active | AID 686978, 2013; further: potency means the concentration at half of the fitted maximal effect; nearly all actives have a fitted effect of over 55% in size
#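 No-CPT arm: Tdp1-/-;hTDP1 DT40 cells (400/well) plus compounds, incubated ≥48 hr at 37 °C. Readout CellTiter-Glo luminescence.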
# HT1080NT lethal = qHTS for induction of synthetic lethality in tumor cells producing 2HG: qHTS for the HT-1080-NT fibrosarcoma cell line | Potency, µM (highest dose often 46.1 µM), for the others: top-dose activity, negative = less viability, usual class: cytotoxic | AID 686970, 2013 | HT-1080-NT fibrosarcoma viability, CellTiter-Glo ATP luminescence, 48 h | 1.6% of 360,000 active;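 further: NT is the 2HG producing partner of a matched IDH1 knockdown line; potency means the concentration at half of the fitted maximal effect; 0% = DMSO-treated cells and -100% = media-only wells without cells; nearly all actives have a fitted effect of over 55% in size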
#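 Read-out is CellTiter-Glo luminescence after 10 minutes at room temperature, following 48 hours' compound treatment of HT-1080-NT cells (750 cells/well, RPMI, 5% FBS, 37 degrees C).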
# IL1B secr inh = qHTS for Inhibitors of Inflammasome Signaling: IL-1-beta AlphaLISA Primary Screen | THP-1 LPS/ATP IL-1B secretion, AlphaLISA, 16 h; stronger effect = lower value | 4.7% of 360,000 active | activity change, % at 57.5 µM | AID 743279, 2014; in the data active means activity change below about -50%; inconclusive means mostly about -30% to -49%
#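 Secreted IL-1B measured by AlphaLISA bead assay after 16 h compound exposure of THP-1 cells; compounds (final up to 57.5 uM) added 1 h before LPS (250 ng/mL) and ATP (1.25 mM) stimulation; lower signal means less secretion.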
# HT1080 IDH1KD tx = qHTS for induction of synthetic lethality in tumor cells producing 2HG: qHTS for the HT-1080-IDH1KD cell line | Potency, µM (highest dose often 46.1 µM), without a hit: at the highest dose activity, negative = toxicity, hits mostly cytotoxic | 2% of 360,000 active | HT-1080 IDH1 knockdown viability, ATP luminescence, 48 h;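 further: potency means the concentration at half of the fitted maximal effect; 0% = DMSO wells and -100% = cell-free medium wells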
#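 Using the IDH1-knockdown HT-1080 line run in the same batch and compound series as the NT line, viability after 48 h at 37 °C was determined by CellTiter-Glo luminescence and expressed as % activity.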
# TDP1 cell CPT = qHTS for Inhibitors of human tyrosyl-DNA phosphodiesterase 1 (TDP1): qHTS in cells in presence of CPT. chicken DT40 Tdp1-/-;hTDP1 cells + 20 nM CPT, ATP luminescence, 48 h. Potency, µM (doses to about 46.2 µM), inactives show at the highest dose activity change, negative = growth inhibition, most hits filed as inhibitors. 12% of 420,000 active. AID 686979, 2013; further: potency means the concentration at half of the fitted maximal effect; nearly all actives have a fitted effect of over 55% in size
#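 Chicken DT40 Tdp1-/- cells stably complemented with human TDP1 were seeded at 400 cells/well in medium containing 20 nM camptothecin, exposed to pin-transferred compounds, and grown at 37 °C for at least 48 hr. Viability was read as ATP luminescence.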
# ALOX12 inh = Primary qHTS assay for inhibitors of human arachidonate 12S-lipoxygenase (ALOX12): Round 2; purified 12hLO, xylenol orange hydroperoxide absorbance; Potency, µM (doses to about 108 µM), for inactives: at the top dose activity change, negative = inhibition, hits mostly inhibitors; 1.1% of 580,000 active; further: potency means the concentration at half of the fitted maximal effect
# Target sequence (P18054 whole entry, looked up): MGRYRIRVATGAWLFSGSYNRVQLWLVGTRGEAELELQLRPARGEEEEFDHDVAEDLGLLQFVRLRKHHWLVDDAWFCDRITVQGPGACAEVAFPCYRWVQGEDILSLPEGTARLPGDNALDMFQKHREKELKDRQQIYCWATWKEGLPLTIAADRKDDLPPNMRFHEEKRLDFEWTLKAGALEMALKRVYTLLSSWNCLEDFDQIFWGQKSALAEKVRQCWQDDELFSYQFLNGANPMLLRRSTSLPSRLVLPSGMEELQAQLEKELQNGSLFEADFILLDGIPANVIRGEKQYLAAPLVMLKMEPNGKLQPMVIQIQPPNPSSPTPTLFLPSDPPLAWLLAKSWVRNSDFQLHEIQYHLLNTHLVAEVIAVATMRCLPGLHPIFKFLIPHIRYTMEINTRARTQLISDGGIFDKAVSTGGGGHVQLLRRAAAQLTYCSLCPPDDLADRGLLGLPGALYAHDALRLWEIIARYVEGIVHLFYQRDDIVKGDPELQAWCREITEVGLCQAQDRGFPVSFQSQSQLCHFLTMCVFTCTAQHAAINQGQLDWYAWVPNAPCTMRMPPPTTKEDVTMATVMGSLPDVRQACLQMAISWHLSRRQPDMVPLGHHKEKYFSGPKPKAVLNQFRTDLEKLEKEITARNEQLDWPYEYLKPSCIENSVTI
#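 Purified human 12hLO (150 nM final) in 25 mM Hepes, 0.01% Triton X-100, pH 7.0 was preincubated 15 min at room temperature with compound. Then 40 uM arachidonic acid was added, 30 min. Hydroperoxide was read by Fe-XO absorbance ratio 573/405 nm.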
# Starred values were filed as active, the others as inactive; u = inconclusive; x = no result shown; [ ] = another dose, or the depositor's remark. This is one part of a sample in which hits are shown more often than they occur. Unless noted, the call rests on the fitted dose curve; in most records, active means well fitted curve in the direction sought with a large enough effect; inconclusive means small, poorly fitted or top-dose-only effect, or another doubt; inactive means no such curve, though single readings can be large; an effect the other way counts as inactive or inconclusive. Unless noted, on the % scale 0 is the no-effect control and ±100 the full control effect.
SMILES,TDP1 cell noCPT,HT1080NT lethal,IL1B secr inh,HT1080 IDH1KD tx,TDP1 cell CPT,ALOX12 inh
Cc1ccc(Cl)cc1N1CCN(Cc2nc3c([nH]2)c(=O)n(C)c(=O)n3C)CC1,x,x,x,x,x,-6%
CCOC(=O)C1CCCN(S(=O)(=O)c2ccc(OC)cc2)C1 (centres undefined),-15%,11%[9.24 µM],0,8%,-22%,22%
C[C@H](NC(=O)C[C@@H]1CC[C@H]2[C@@H](COC[C@H](O)CN2Cc2ccc(C(F)(F)F)cc2)O1)c1ccccc1,21µM*,3%,1,-2%,18µM*,-9%
Cn1c(CNC(=O)c2cc[nH]c2C2CCCNC2)nc2ccccc21 (centres undefined),x,x,x,x,x,81%
Cc1nn(-c2ccccc2)c(Cl)c1/C=C1\C(=O)N(C)C(=S)N1C,15µM*,-1%,-23,10%,u,-9%
COc1ccc([N+](=O)[O-])cc1NC(=O)CSc1ccc2ccccc2c1,u,u,16,-30%,23µM*,u
COc1cccc(N=Nc2c(N)[nH]n3c(=O)cc(-c4ccccc4)nc23)c1,7.3µM*,u,-2,u,9.2µM*,22%
O=C(CCN1C(=O)c2cccc3cccc(c23)C1=O)N1CCOCC1,-15%,27%,u,15%,7%,6%
CCOc1ccccc1CNC(=O)c1c(OCC)cc(=O)n2c1CCCC2,x,x,x,x,x,22%
COC(=O)c1ccc(NC(=S)NC(=O)c2c(-c3ccccc3)noc2C)cc1,-4%,-6%,4,1%,14%,0%
O=C(CCCn1c(=O)c2cccn2c2ccc(F)cc21)NCc1ccc(Cl)cc1,21µM*,x,x,x,u,-26%
CCn1c(CCn2c3ccccc3c3ccccc32)n[nH]c1=S,u,-19%,4,u,15µM*,u
CC(=O)c1ccc(NC(=O)Cc2c(C)c3ccc(O)cc3oc2=O)cc1,x,x,x,x,x,-8%
COc1cccc(/C=N/Nc2ccc(C(=O)O)cc2)c1O,21µM*,18µM*,8,21µM*,u,u
CN(C)CC(=O)N1Cc2ccccc2CC2(CCN(Cc3ccccc3)C2)C1 (centres undefined),x,x,x,x,x,0%[6.33 µM]
S=C(NCCN1CCOCC1)Nc1cccc2ccccc12,4%,5%,35,15%,9%,-15%
Cc1cc(C)cc(N2C(=O)CC(Sc3ccccc3C(=O)O)C2=O)c1 (centres undefined),18µM*,-4%,6,-1%,4.1µM*,4%
N#CC1=C(N)C2=CCCC[C@H]2[C@H](c2ccccc2)C1(C#N)C#N,u,u,-56*,u,u,-25%
C=CCOC(=O)C1=C(C)NC(=O)NC1c1cn(-c2ccccc2)nc1-c1cccs1 (centres undefined),u,u,-20,10µM*,u,u
COc1ccc(Cl)cc1NC(=O)CN(C)C(=O)c1ccc(C)s1,-1%,-23%,23,-1%,13%,1%
O=[N+]([O-])c1ncccc1OCc1ccc(-c2ccccc2)cc1,16µM*,-21%,-56*,-11%,u,-29%
CC(C)(C)C(=O)N[C@H]1C[C@@H](Cc2cc(CN3CCN(c4ccccc4)CC3)on2)C1(C)C,x,x,x,x,x,0%
Cc1cccc(NC(=S)N/N=C/c2c[nH]c3ccccc23)c1,2.6µM*,23µM*,-23,16µM*,2.6µM*,u
CN1CCC(N(C)C(=O)/C=C/c2cn(-c3ccccc3)nc2-c2cccs2)CC1,23µM*,26µM*,-91*,18µM*,u,37%

# Screens from PubChem.
